The panel holds about 83,000 compounds, 20% with a hit somewhere; the sample as a whole holds those more often.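 Growth was measured after 48 h exposure to one concentration of compound in 96-well plates. Values under 10 count as active.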 Unmarked numbers belong to inactive results. The source made the active and inactive calls.
System: DU-145 prostate
Experiment: NCI-60 one-dose screen, 48 h (100 = growth as untreated, 0 = no growth, -100 = all killed)
Conditions: 10 µM unless noted

SMILES | growth
C#C[C@]1(O)CC[C@H]2[C@@H]3CC=C4c5sc(Nc6cc(C)cc(C)c6)nc5CC[C@]4(C)[C@H]3CC[C@@]21C | 45.4%
CCCC[n+]1ccc(SCC(=O)n2ccc3ccccc32)c2ccccc21 | 94.6%
CC(C)(C)c1cc(NC(=O)Nc2ccc(-c3cn4c5c(sc4n3)CCc3cn(CCCN4CCCCC4)cc3-5)cc2)no1 | -96.4% (active)
CCCCCCNC(=O)Oc1ccc(/C(=C(/C)c2ccc(OC)cc2)c2ccc(OCCN3CCCCCC3)cc2)cc1 | 47.8%
Cn1cc(-c2cc3ncnc(Nc4ccc(CC(=O)Nc5nc(C(C)(C)C)cs5)cc4)c3s2)cn1 | 38%
O=C(CCCCCC/C=C\c1csc(Br)n1)NO | 87.7%
COc1ccc(C(=O)c2c(N)c(C#N)cn2-c2ccc(Cl)cc2Cl)cc1 | 110%
Cc1ccc2c(n1)C(=O)C(Cl)=C(Nc1cccc(C(F)(F)F)c1)C2=O | 98.7%
O=C1[C@H]2Cc3c([nH]c4ccccc34)[C@H](c3ccc(Cl)cc3)N2C(=O)CN1C1CCN(CC2CCCCC2)CC1 | 74.6%
COc1ccc(/C=N/NC(=O)c2c(N)nn(C)c2Nc2ccccc2)cc1 | 76.3%
Fc1ccc2nc(-c3cnn4cccnc34)sc2c1 | 103%
O=C(/C=C/c1cccc(F)c1)c1cccc(OCCCCOc2cccc(C(=O)/C=C/c3cccc(F)c3)c2)c1 | 107%
O=C(COc1ccc(/C=C2\C(=O)Nc3ccc(Cl)cc32)cc1)Nc1ccc(Cl)cc1 | 53.7%
